# Reference: ChEMBL document CHEMBL1961873, “Compounds: GSK PKIS; Assays: Nanosyn kinase panel” (2012)
# Key:
# [1] = target: Dual specificity protein kinase CLK3 (Homo sapiens) (UniProt P49761); conditions: at 1 µM;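 also: each value is the mean inhibition of CLK3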
# [2] = target: Dual specificity tyrosine-phosphorylation-regulated kinase 1A (Homo sapiens) (UniProt Q13627); conditions: at 0.1 µM
# [3] = target: Dual specificity tyrosine-phosphorylation-regulated kinase 1A (Homo sapiens) (UniProt Q13627); conditions: at 1 µM
# [4] = target: Dual specificity tyrosine-phosphorylation-regulated kinase 1B (Homo sapiens) (UniProt Q9Y463); conditions: at 0.1 µM
# [5] = target: Dual specificity tyrosine-phosphorylation-regulated kinase 1B (Homo sapiens) (UniProt Q9Y463); conditions: at 1 µM
# [6] = target: T1, Dual specificity tyrosine-phosphorylation-regulated kinase 2 (Homo sapiens) (UniProt Q92630); conditions: at 0.1 µM
# T1 sequence (whole entry): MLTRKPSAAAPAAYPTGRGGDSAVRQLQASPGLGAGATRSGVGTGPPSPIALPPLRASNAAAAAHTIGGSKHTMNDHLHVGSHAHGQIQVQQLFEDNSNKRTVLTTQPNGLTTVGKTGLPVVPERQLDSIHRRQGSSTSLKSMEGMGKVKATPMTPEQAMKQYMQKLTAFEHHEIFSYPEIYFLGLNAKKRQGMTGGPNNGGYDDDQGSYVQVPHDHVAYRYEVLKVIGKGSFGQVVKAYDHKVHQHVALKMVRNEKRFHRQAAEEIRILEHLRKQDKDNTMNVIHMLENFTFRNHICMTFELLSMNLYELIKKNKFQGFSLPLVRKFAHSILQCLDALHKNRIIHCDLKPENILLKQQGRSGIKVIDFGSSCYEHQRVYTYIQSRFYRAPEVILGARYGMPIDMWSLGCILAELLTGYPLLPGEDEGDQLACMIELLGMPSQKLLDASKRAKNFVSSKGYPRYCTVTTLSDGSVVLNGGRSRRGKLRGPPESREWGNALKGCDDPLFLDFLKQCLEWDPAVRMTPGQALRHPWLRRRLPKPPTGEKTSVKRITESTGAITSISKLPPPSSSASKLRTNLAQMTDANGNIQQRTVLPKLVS
# [7] = target: T1, Dual specificity tyrosine-phosphorylation-regulated kinase 2 (Homo sapiens); conditions: at 1 µM
# [8] = target: Glycogen synthase kinase-3 alpha (Homo sapiens) (UniProt P49840); conditions: at 0.1 µM
# [9] = target: Glycogen synthase kinase-3 alpha (Homo sapiens) (UniProt P49840); conditions: at 1 µM
# [10] = target: Glycogen synthase kinase-3 beta (Homo sapiens) (UniProt P49841); conditions: at 0.1 µM
# [11] = target: Glycogen synthase kinase-3 beta (Homo sapiens) (UniProt P49841); conditions: at 1 µM
# [12] = target: Homeodomain-interacting protein kinase 1 (Homo sapiens) (UniProt Q86Z02); conditions: at 0.1 µM
# [13] = target: Homeodomain-interacting protein kinase 1 (Homo sapiens) (UniProt Q86Z02); conditions: at 1 µM
# [14] = target: T2, Homeodomain-interacting protein kinase 4 (Homo sapiens) (UniProt Q8NE63); conditions: at 0.1 µM
# T2 sequence (whole entry): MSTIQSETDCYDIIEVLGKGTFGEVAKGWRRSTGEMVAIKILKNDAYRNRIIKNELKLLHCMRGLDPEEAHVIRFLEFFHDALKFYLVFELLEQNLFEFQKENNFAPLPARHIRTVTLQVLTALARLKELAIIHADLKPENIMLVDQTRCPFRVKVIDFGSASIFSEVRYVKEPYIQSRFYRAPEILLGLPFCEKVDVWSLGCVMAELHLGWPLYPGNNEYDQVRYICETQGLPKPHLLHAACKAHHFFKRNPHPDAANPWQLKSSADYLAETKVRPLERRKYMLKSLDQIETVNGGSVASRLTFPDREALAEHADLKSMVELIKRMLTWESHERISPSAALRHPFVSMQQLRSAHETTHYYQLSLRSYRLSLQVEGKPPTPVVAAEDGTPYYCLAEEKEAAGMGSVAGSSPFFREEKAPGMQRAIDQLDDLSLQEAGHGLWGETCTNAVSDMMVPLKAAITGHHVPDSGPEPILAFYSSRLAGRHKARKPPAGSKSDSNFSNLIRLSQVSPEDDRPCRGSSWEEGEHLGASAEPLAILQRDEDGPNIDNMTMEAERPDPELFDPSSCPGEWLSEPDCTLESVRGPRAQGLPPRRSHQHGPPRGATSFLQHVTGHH
# [15] = target: T2, Homeodomain-interacting protein kinase 4 (Homo sapiens); conditions: at 1 µM
# [16] = target: Mitogen-activated protein kinase 9 (Homo sapiens) (UniProt P45984); conditions: at 0.1 µM
# [17] = target: Mitogen-activated protein kinase 9 (Homo sapiens) (UniProt P45984); conditions: at 1 µM
# [18] = target: Mitogen-activated protein kinase 1 (Homo sapiens) (UniProt P28482); conditions: at 0.1 µM
# [19] = target: Mitogen-activated protein kinase 1 (Homo sapiens) (UniProt P28482); conditions: at 1 µM
# [20] = target: Mitogen-activated protein kinase 3 (Homo sapiens) (UniProt P27361); conditions: at 0.1 µM;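 also: each value is a mean inhibition figure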
# Mitogen-activated protein kinase 3 (Homo sapiens), sequence (P27361 whole entry): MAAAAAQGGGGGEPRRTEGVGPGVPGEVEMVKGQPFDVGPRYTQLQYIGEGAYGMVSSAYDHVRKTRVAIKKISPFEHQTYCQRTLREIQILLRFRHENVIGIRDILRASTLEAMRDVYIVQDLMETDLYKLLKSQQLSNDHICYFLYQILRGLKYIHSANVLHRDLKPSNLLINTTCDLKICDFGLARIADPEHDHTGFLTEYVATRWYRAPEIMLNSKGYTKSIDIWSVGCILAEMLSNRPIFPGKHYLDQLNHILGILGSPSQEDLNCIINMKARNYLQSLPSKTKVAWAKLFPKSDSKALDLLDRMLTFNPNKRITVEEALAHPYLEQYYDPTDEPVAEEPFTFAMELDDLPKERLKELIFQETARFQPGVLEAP
# Mitogen-activated protein kinase 1 (Homo sapiens), sequence (P28482 whole entry): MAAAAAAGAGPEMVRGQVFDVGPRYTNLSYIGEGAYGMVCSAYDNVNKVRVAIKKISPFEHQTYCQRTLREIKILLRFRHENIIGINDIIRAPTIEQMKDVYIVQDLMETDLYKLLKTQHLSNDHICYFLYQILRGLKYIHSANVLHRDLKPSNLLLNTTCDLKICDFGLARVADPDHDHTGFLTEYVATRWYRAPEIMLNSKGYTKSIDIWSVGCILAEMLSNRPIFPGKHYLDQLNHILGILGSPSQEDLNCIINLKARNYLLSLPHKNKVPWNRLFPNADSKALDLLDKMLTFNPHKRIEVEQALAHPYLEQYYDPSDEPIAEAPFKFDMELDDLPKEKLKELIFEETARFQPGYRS
# Glycogen synthase kinase-3 alpha (Homo sapiens), sequence (P49840 2-483 limits assumed): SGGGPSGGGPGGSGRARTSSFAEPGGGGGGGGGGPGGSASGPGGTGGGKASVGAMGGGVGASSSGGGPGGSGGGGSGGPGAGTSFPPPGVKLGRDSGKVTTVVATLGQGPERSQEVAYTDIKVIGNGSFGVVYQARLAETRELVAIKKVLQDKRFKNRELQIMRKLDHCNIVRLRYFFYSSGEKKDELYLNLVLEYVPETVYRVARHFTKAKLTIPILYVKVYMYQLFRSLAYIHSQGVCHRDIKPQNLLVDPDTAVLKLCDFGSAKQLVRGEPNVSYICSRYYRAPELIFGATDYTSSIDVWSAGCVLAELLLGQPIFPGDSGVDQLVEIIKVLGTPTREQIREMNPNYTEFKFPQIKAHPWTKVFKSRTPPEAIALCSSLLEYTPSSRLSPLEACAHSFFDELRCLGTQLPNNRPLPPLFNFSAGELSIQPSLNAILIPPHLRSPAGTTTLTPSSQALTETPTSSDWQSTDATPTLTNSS
# Glycogen synthase kinase-3 beta (Homo sapiens), sequence (P49841 whole entry, looked up): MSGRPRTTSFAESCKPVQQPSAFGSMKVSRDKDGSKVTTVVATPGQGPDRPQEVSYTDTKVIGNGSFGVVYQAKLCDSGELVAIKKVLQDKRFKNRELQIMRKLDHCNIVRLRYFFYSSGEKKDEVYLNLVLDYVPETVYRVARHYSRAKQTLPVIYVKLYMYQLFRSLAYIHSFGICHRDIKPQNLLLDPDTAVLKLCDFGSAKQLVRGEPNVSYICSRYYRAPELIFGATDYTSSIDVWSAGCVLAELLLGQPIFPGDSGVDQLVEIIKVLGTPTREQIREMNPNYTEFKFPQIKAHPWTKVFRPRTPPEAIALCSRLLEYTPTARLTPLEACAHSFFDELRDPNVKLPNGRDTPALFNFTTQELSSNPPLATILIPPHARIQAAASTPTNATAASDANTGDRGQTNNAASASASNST
# Homeodomain-interacting protein kinase 1 (Homo sapiens), sequence (Q86Z02 whole entry, looked up): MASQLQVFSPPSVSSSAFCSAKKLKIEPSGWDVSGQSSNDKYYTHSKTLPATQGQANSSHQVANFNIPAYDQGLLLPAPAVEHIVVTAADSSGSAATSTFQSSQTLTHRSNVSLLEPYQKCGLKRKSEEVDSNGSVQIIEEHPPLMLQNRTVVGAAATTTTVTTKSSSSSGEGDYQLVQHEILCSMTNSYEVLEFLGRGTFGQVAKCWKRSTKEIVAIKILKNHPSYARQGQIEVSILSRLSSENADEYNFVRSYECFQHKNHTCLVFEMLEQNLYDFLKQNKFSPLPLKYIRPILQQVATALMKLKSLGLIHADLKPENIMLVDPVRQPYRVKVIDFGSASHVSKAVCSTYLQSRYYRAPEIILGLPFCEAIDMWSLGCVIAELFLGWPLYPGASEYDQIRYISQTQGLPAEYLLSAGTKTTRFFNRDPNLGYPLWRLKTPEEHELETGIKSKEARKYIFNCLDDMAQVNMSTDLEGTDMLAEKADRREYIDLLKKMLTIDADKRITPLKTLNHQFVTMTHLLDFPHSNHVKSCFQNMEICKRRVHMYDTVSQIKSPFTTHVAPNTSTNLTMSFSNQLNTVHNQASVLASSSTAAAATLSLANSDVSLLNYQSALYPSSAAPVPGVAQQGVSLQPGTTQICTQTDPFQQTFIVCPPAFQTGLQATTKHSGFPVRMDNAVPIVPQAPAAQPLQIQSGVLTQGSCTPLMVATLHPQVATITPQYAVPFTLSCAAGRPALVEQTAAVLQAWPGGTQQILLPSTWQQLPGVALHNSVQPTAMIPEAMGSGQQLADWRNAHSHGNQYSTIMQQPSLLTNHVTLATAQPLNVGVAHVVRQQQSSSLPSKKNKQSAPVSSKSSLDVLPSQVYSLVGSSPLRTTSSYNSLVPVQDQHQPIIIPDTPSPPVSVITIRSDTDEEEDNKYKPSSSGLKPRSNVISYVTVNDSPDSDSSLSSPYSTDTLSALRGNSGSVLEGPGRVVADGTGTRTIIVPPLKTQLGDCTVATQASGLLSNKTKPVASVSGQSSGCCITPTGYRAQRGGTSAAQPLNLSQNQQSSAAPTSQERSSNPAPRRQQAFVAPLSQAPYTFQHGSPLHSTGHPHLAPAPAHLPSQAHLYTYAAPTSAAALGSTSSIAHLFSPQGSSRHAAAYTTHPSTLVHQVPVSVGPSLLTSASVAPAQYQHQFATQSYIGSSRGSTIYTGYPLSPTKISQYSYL
# Dual specificity tyrosine-phosphorylation-regulated kinase 1B (Homo sapiens), sequence (Q9Y463 whole entry, looked up): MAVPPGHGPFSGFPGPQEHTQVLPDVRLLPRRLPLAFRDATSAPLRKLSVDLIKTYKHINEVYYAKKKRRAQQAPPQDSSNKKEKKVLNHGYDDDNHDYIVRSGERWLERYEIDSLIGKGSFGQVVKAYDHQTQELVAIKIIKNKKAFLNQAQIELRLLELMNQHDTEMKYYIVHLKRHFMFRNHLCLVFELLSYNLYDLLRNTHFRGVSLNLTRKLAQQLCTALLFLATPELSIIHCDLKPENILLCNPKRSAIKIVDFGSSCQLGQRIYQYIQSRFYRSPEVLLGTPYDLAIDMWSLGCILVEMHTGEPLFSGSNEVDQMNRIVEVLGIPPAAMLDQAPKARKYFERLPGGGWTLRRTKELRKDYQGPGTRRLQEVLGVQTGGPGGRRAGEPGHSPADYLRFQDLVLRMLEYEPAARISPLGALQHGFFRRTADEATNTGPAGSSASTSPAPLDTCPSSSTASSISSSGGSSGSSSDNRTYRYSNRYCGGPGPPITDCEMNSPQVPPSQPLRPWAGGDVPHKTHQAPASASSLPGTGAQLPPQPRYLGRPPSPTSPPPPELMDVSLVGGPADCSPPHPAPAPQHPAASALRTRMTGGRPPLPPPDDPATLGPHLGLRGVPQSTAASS
# Mitogen-activated protein kinase 9 (Homo sapiens), sequence (P45984 whole entry, looked up): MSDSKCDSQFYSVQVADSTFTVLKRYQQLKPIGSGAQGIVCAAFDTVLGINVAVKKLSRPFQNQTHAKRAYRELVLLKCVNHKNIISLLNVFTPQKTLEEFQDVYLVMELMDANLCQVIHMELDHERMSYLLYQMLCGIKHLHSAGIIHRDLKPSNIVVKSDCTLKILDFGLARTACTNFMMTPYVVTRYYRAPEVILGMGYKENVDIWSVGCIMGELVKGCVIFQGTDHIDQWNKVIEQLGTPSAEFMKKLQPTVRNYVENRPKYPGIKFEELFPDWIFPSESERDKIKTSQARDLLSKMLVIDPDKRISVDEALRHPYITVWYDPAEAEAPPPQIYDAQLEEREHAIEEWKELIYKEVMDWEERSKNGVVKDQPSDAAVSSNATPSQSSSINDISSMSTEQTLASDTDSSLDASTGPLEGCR
# Dual specificity protein kinase CLK3 (Homo sapiens), sequence (P49761 whole entry, looked up): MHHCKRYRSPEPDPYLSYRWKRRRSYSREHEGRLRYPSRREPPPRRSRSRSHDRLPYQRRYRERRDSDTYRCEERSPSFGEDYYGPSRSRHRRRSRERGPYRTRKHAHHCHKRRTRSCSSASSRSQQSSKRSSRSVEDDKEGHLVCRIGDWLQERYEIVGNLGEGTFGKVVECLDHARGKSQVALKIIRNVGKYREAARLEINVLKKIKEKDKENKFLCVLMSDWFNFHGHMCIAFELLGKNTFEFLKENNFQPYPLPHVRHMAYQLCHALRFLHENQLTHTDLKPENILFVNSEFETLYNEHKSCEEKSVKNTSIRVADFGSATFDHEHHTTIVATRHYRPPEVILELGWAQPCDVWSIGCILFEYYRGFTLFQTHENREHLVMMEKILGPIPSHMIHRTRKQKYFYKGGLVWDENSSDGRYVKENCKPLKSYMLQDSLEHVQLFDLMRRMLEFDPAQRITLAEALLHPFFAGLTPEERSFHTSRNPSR
Structure (SMILES),inhibition [1] [%],inhibition [2] [%],inhibition [3] [%],inhibition [4] [%],inhibition [5] [%],inhibition [6] [%],inhibition [7] [%],inhibition [8] [%],inhibition [9] [%],inhibition [10] [%],inhibition [11] [%],inhibition [12] [%],inhibition [13] [%],inhibition [14] [%],inhibition [15] [%],inhibition [16] [%],inhibition [17] [%],inhibition [18] [%],inhibition [19] [%],inhibition [20] [%]
COc1ccc2cc(-c3c(-c4ccncc4)nc(-c4ccc([S+](C)[O-])cc4C)n3C)ccc2c1 (stereo unspecified),2.67,2,7.26,2.45,6.41,-0.45,0,7.28,15.4,5.99,14.7,3.05,6.01,2.25,5.99,0.79,8.03,-0.46,-2.44,0.3
Cc1nnc(-c2ccc(C)c(-c3ccc(C(=O)NCc4ccc(Cl)cc4)cc3)c2)o1,-1.79,0.32,0.5,-2.54,-4.08,2.1,3.03,0.36,9.75,-0.31,4.25,-2.88,-3.98,-0.69,0.29,4.09,4.44,8.3,4.45,2.96
O=C(Nc1ccc(Oc2ccc3[nH]c(NC(=O)c4ccccc4)nc3c2)cc1)Nc1cc(C(F)(F)F)ccc1F,3.71,1.94,4.75,0.86,3.47,2.36,3.65,3.49,8.16,3.19,7.73,-0.21,0.17,9.12,47.7,3.43,6.62,2.12,2.7,4.31
NS(=O)(=O)c1ccc(N/N=C2\C(=O)Nc3ccc(-c4cnco4)cc32)cc1,1.68,29.3,81.2,4.08,38.5,9.21,52,31.6,67.4,26.4,65.2,-2.16,25.2,3.05,15.6,0.65,2.38,3.21,7.04,2.36
NC(=O)c1cc(-c2ccncc2)cc(-c2ccccc2)c1N,2.34,6.65,29.2,3.05,17.9,3.61,4.25,3.97,12.7,2.53,9.17,-1.44,-0.02,1.54,4.34,5.97,6.49,4,6.15,3.98
NCc1ccc(-n2c(-c3nonc3N)nc3cnccc32)cc1,3.13,8.53,37.5,5.66,36.4,3.41,4.54,25.6,67,18.1,60.1,1.51,9.18,0.98,5.32,7.98,6.05,6.45,8.32,4.41
C[C@@H](Oc1cc(-n2cnc3ccc(OCC4CCN(C)CC4)cc32)sc1C(N)=O)c1ccccc1Cl,2.9,2.94,3.56,1.54,2.55,4.66,9.72,4.39,10.2,2.71,8.9,-1.26,8.77,3.09,21.8,7.22,10.9,7.6,8.78,4.68
NS(=O)(=O)c1ccc(Nc2cc(-c3ccc(O)c(F)c3)n[nH]2)cc1,2.65,1.28,4.89,2.64,5.44,-2.19,3.75,1.79,23.5,4.44,38,0.97,16.1,1.96,10.4,-1.59,2.43,–,-4.87,-1.57
COc1cc(Nc2ncc3c(C)nc(-c4cccc(C(F)(F)F)c4)n3n2)cc(OC)c1OC,2.91,4.11,29.8,0.38,11.2,2.73,3.63,2.88,13.8,4.09,28.1,4.84,26.8,1.83,9.08,0.45,4.58,5.55,13,4.86
CCc1ccc(Oc2nccc(-c3c(-c4ccc(F)cc4)ncn3C3CCNCC3)n2)cc1,0.51,0.92,1.59,-0.38,1.04,4.87,4.71,3.69,7.13,2.44,7.29,-2.3,1.77,0.48,2.99,–,–,6.77,11.6,5.92
CN(C)c1ccc2c(c1)/C(=C/Nc1ccc(S(N)(=O)=O)cc1)C(=O)N2,3.39,7.43,33.4,4.54,24.5,1.54,4.74,8.28,21.6,6.03,24.2,0.15,12,-0.09,6.94,3.27,2.71,1.12,2.53,0.06
CNC(=O)c1cncc(/C=C/c2c(C)cccc2C)c1,-2.04,-1.29,2.27,0.49,1.89,-0.14,-0.61,-2.93,-0.82,-1.93,-0.33,-0.47,2.67,1.19,6.66,2.54,1.94,-3.06,0.43,0.86
COc1cc(Nc2ncc(-c3ccccc3)o2)cc(OC)c1OC,0.88,1.8,6.39,1.65,3.72,-2.15,-1.69,5.71,34.4,5.44,35.8,–,11.2,0.61,3.87,-3.91,-3.35,-2.3,-1.83,0.83
